Assay results: the supplement of paper PMC8728848
Shown is part of a subset that was picked to be rich in the strongest signals.

Assays:
Assay in all cases: glycan array binding signal (z-score within array); higher = stronger binding
Conditions in all cases: glycan notation: IUPAC condensed, linker removed
GalNAc(b1-3)GlcNAc = target: GalNAc(b1-3)GlcNAc
Procedure, shortened: (§1)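 From the Consortium for Functional Glycomics database, 3228 arrays were curated, keeping only those whose protein sequence was available. Binding is given as a within-array Z-score averaged across arrays sharing a protein sequence and across linkers. Negative Z-scores can be read as non-binding.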

[1] = target: Glc(a1-4)Glc(a1-4)Glc(a1-4)Glc
Procedure, shortened: as §1

Glc(b1-6)Glc = target: Glc(b1-6)Glc
Procedure, shortened: as §1

[2] = target: GlcNAc(b1-2)Man(a1-3)[GlcNAc(b1-2)Man(a1-6)]Man(b1-4)GlcNAc(b1-4)GlcNAc
Procedure, shortened: as §1

[3] = target: GlcNAc(b1-2)[GlcNAc(b1-4)]Man(a1-3)[GlcNAc(b1-4)][GlcNAc(b1-2)[GlcNAc(b1-6)]Man(a1-6)]Man(b1-4)GlcNAc(b1-4)GlcNAc
Procedure, shortened: as §1

[4] = target: GlcNAc(b1-3)Gal(b1-4)GlcNAc(b1-3)Gal(b1-4)GlcNAc(b1-3)GalNAc
Procedure, shortened: as §1

GlcNAc(b1-6)GalNAc = target: GlcNAc(b1-6)GalNAc
Procedure, shortened: as §1

[5] = target: Man(a1-2)Man(a1-2)Man(a1-6)[Man(a1-3)]Man
Procedure, shortened: as §1

[6] = target: Man(a1-2)Man(a1-3)[Man(a1-6)]Man(a1-6)[Man(a1-2)Man(a1-3)]Man(b1-4)GlcNAc(b1-4)GlcNAc
Procedure, shortened: as §1

Man(a1-3)[Man(a1-6)]Man = target: Man(a1-3)[Man(a1-6)]Man
Procedure, shortened: as §1

[7] = target: Man(a1-3)[Man(a1-6)]Man(a1-6)[Man(a1-3)]Man
Procedure, shortened: as §1

[8] = target: Man(a1-3)[Man(a1-6)]Man(b1-4)GlcNAc(b1-4)GlcNAc
Procedure, shortened: as §1

[9] = target: Man(a1-3)[Man(a1-6)]Man(b1-4)GlcNAc(b1-4)[Fuc(a1-6)]GlcNAc
Procedure, shortened: as §1

Man(b1-4)GlcNAc = target: Man(b1-4)GlcNAc
Procedure, shortened: as §1

MurNAc(b1-4)GlcNAc = target: MurNAc(b1-4)GlcNAc
Procedure, shortened: as §1

[10] = target: Neu5Ac(a2-3)Gal(b1-3)GalNAc6S
Procedure, shortened: as §1

[11] = target: Neu5Ac(a2-3)Gal(b1-3)[Fuc(a1-4)]GlcNAc(b1-3)Gal(b1-4)[Fuc(a1-3)]GlcNAc
Procedure, shortened: as §1

[12] = target: Neu5Ac(a2-3)Gal(b1-4)GlcNAc(b1-2)Man(a1-3)[GlcNAc(b1-4)][Neu5Ac(a2-3)Gal(b1-4)GlcNAc(b1-2)Man(a1-6)]Man(b1-4)GlcNAc(b1-4)GlcNAc
Procedure, shortened: as §1

[13] = target: Neu5Ac(a2-3)Gal(b1-4)GlcNAc(b1-3)Gal
Procedure, shortened: as §1

[14] = target: Neu5Ac(a2-3)Gal(b1-4)GlcNAc(b1-3)Gal(b1-4)GlcNAc(b1-3)Gal(b1-4)GlcNAc
Procedure, shortened: as §1

[15] = target: Neu5Ac(a2-3)Gal(b1-4)GlcNAc(b1-3)Gal(b1-4)GlcNAc(b1-3)Gal(b1-4)GlcNAc(b1-2)Man(a1-3)[Neu5Ac(a2-3)Gal(b1-4)GlcNAc(b1-3)Gal(b1-4)GlcNAc(b1-3)Gal(b1-4)GlcNAc(b1-2)Man(a1-6)]GalNAc
Procedure, shortened: as §1

[16] = target: Neu5Ac(a2-3)Gal(b1-4)GlcNAc(b1-3)Gal(b1-4)[Fuc(a1-3)]GlcNAc
Procedure, shortened: as §1

[17] = target: Neu5Ac(a2-6)Gal(b1-4)GlcNAc(b1-2)Man(a1-3)[Neu5Ac(a2-3)Gal(b1-4)GlcNAc(b1-2)Man(a1-6)]Man(b1-4)GlcNAc(b1-4)GlcNAc
Procedure, shortened: as §1

[18] = target: Neu5Ac(a2-6)Gal(b1-4)GlcNAc(b1-2)Man(a1-3)[Neu5Ac(a2-6)Gal(b1-4)GlcNAc(b1-2)Man(a1-6)]Man(b1-4)GlcNAc(b1-4)[Fuc(a1-6)]GlcNAc
Procedure, shortened: as §1

[19] = target: Neu5Ac(a2-6)Gal(b1-4)GlcNAc(b1-2)Man(a1-6)Man(b1-4)GlcNAc(b1-4)GlcNAc
Procedure, shortened: as §1

[20] = target: Neu5Ac(a2-6)Gal(b1-4)GlcNAc(b1-3)Gal(b1-4)[Fuc(a1-3)]GlcNAc(b1-3)Gal(b1-4)[Fuc(a1-3)]GlcNAc
Procedure, shortened: as §1

Neu5Ac(a2-8)Neu5Ac = target: Neu5Ac(a2-8)Neu5Ac
Procedure, shortened: as §1

[21] = target: Neu5Ac(a2-8)Neu5Ac(a2-3)Gal(b1-4)GlcNAc
Procedure, shortened: as §1

B1: Blon2468mut (Bifidobacterium longum) (protein)
chain: MTFIKQMMPRYVASMTAGIVAAAMAATCAFAPVANADAVSPTQETIQSTGRHFMVYYRAWRDVTMKGVNTDLPDDNWISMYDIPYGVDVVNIFSYVPSGQEEQAQPFYDKLKSDYAPYLHSRGIKLVRGIDYTGVAVNGFRTFMKEQNKTESEATEADYDAYAKQVIDKYMISVGLDGLDIDMQAHPNDADVKISDNVIRALSKHIGPKSAKPDTTMFLYDTNGSYLNPFKNVAECFDYVAYQQYGSSSDRTARAAADYQPYIGNEFVPGLTFPEEGDMNNRWYDATEPYEESHFYQVASYVREHNLGGMFVYALDRDGRNYDEDLRRIVPSNLLWTKTAIAESEGMALDTAKTAANHYLDRMSLRQVIDDNAASADKARDMVGKAANLYETNKAVLGGDYGEGFSNTYDPTLEAGLLGIDISVLQQQIDKSSEIIGADTAESDAKTALRMARDAAIDGLTGKIYTADQVSAWSQALKAALDATVPVPTPDSTDQNGNRDKVTNHKVQGQPKQLSATGISTDIIVAVGVTLAIAGVALSLSRKLS
- glycan array binding signal (z-score) (GalNAc(b1-3)GlcNAc): -0.05
- glycan array binding signal (z-score) [1]: -0.064
- glycan array binding signal (z-score) (Glc(b1-6)Glc): -0.029
- glycan array binding signal (z-score) [2]: -0.069
- glycan array binding signal (z-score) [3]: -0.091
- glycan array binding signal (z-score) [4]: -0.065
- glycan array binding signal (z-score) (GlcNAc(b1-6)GalNAc): -0.094
- glycan array binding signal (z-score) [5]: -0.034
- glycan array binding signal (z-score) [6]: -0.083
- glycan array binding signal (z-score) (Man(a1-3)[Man(a1-6)]Man): -0.056
- glycan array binding signal (z-score) [7]: 0.323
- glycan array binding signal (z-score) [8]: 6.11
- glycan array binding signal (z-score) [9]: 22.6
- glycan array binding signal (z-score) (Man(b1-4)GlcNAc): -0.072
- glycan array binding signal (z-score) (MurNAc(b1-4)GlcNAc): -0.087
- glycan array binding signal (z-score) [10]: -0.077
- glycan array binding signal (z-score) [11]: 0.065
- glycan array binding signal (z-score) [12]: -0.063
- glycan array binding signal (z-score) [13]: -0.065
- glycan array binding signal (z-score) [14]: -0.05
- glycan array binding signal (z-score) [15]: -0.005
- glycan array binding signal (z-score) [16]: -0.04
- glycan array binding signal (z-score) [17]: 0.012
- glycan array binding signal (z-score) [18]: -0.077
- glycan array binding signal (z-score) [19]: -0.076
- glycan array binding signal (z-score) [20]: -0.078
- glycan array binding signal (z-score) (Neu5Ac(a2-8)Neu5Ac): -0.066
- glycan array binding signal (z-score) [21]: -0.079
